Data reported in PubChem BioAssay (NCATS).
Where “and” joins values, the source holds several entries; their conditions need not be identical. Identical values can stand only once. Results filed as inconclusive are left out. Calls of active or inactive are those of the source. Unless noted, the call rests on the fitted dose curve; in most records, active means well fitted curve in either direction with a large enough effect (not every such curve was filed as active); inconclusive means small, poorly fitted or top-dose-only effect, or another doubt; inactive means flat fitted curve, though single readings scatter.

What was measured:
[1] = AP1 Signaling Pathway (AID 357); details: ME-180 AP-1-bla reporter, EGF-induced, beta-lactamase ratio, 5 h;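 further: ME-180 reporter cells stimulated with EGF at its EC50 level; on the % scale 0 is the no-effect control and ±100 the full control effect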
Outline: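 Titration-series screen for positive or negative modulators of EC50 EGF-induced signaling in ME-180 cells carrying an AP-1-driven beta-lactamase reporter. After 5 hours at 37 degrees Celsius, CCF4 460nm/530nm emission ratio gave %Activity; AC50 values derived.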

[2] = molecular target: Cytochrome P450 1A2 (Homo sapiens) (UniProt P05177); experiment: p450-cyp1a2 (AID 410; calls by dose curve; further: potency means the concentration at half of the fitted maximal effect;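 on activity change, negative = inhibition: -100% = full effect of reference inhibitor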); details: recombinant CYP1A2, luciferin-ME demethylation, luminescence; series mostly up to 25.6 µM
Chain of Cytochrome P450 1A2 (Homo sapiens) (P05177 whole entry, looked up): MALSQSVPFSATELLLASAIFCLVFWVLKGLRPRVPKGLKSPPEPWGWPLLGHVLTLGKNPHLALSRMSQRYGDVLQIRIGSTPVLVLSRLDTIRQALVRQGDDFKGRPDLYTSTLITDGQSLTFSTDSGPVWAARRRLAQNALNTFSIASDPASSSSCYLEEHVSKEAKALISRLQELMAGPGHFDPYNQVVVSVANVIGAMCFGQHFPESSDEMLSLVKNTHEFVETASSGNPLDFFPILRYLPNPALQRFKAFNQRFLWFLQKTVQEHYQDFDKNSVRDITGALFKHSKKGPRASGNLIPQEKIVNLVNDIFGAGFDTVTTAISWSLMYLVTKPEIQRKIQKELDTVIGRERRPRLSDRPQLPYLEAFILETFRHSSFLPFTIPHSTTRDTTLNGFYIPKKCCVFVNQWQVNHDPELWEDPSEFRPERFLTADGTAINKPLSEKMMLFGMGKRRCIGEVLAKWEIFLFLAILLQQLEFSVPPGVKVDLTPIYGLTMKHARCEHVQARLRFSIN
Outline: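 20nM CYP1A2 with 100uM Luciferin-ME (at Km) in 100mM KPO4; compound preincubated 10 min, NADPH regeneration added, 60 min at room temperature. Luciferin quantified by luminescence after detection reagent; normalized to 57 uM furafylline.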

[3] = Cell Viability - Jurkat (AID 426;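 active means dose-dependent loss of cell ATP signal giving a full or clear fitted curve, ranked by lower potency value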; further: potency means the concentration at half of the fitted maximal effect); details: qHTS
Outline: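 Jurkat (Clone E6-1) cells, 5000/well in complete medium, exposed to compounds for 40 hr at 37C; intracellular ATP measured by CellTiter-Glo luminescence after 20 min at room temperature. AC50 from Hill fits.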

[4] = Cell Viability - MRC5 (AID 434; calls by dose curve;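 further: potency means the concentration at half of the fitted maximal effect; potency reflects cytotoxicity seen as loss of intracellular ATP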); details: MRC5 lung fibroblast viability, qHTS
Outline: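 qHTS cytotoxicity in human lung fibroblast MRC5 cells; 40 hr treatment, 37 °C; cellular ATP by luciferase luminescence; DMSO = 0%, 100 uM tamoxifen = 100% inhibition; Hill-fit AC50.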

[5] = Cell Viability - SK-N-SH (AID 435; calls by dose curve;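 further: potency means the concentration at half of the fitted maximal effect; compound exposure lasted 40 h at 37 °C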); details: SK-N-SH neuroblastoma cell viability qHTS
Outline: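 SK-N-SH neuroblastoma cells (1500/well) treated 40 h at 37 °C in complete medium; viability read as cellular ATP by CellTiter-Glo luminescence. Normalized to DMSO and 100 uM tamoxifen; AC50 from Hill fits of qHTS concentration-response.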

[6] = NFAT Signaling Pathway (AID 444); details: Jurkat NFAT-bla M1, carbachol, beta-lactamase ratio, 5 h;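 further: carbachol stimulus at about its EC50 of 1 µM final; on the % scale 0 is the no-effect control and ±100 the full control effect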
Outline: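 Read-out: CCF4 FRET ratio (460 nm/530 nm) after 1 h RT dye loading, used for %activity and AC50 from titration series. Cells: Jurkat NFAT-β-lactamase/M1 line, treated with compound plus 1 uM carbachol for 5 h, 37 °C.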

[7] = Stat Signaling Pathway (AID 446); details: ME-180 (cervical carcinoma) SIE beta-lactamase reporter, IL-6 stimulated, 5 h;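 further: ME-180 cervical cancer cells given 40 pM IL-6 alongside compound; SIE-controlled beta-lactamase reporter measured as 460/530 nm FRET emission ratio; on the % scale 0 is the no-effect control and ±100 the full control effect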
Outline: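 IL-6/STAT signaling read in ME-180 cells via an SIE beta-lactamase reporter. Stimulus was 40 pM IL-6 (its AC50) for 5 hrs, so both activation and inhibition register.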

[8] = molecular target: Glucocorticoid receptor (Homo sapiens) (UniProt P04150); experiment: GR-GFP Redistribution (AID 450;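 active means compounds whose dose series gives a full or clear partial fitted curve of increased nuclear translocation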; further: potency means the concentration at half of the fitted maximal effect); details: U2OS GR-GFP nuclear translocation, laser cytometry, 2 h
Chain of Glucocorticoid receptor (Homo sapiens) (P04150 whole entry, looked up, the tested form may be a part): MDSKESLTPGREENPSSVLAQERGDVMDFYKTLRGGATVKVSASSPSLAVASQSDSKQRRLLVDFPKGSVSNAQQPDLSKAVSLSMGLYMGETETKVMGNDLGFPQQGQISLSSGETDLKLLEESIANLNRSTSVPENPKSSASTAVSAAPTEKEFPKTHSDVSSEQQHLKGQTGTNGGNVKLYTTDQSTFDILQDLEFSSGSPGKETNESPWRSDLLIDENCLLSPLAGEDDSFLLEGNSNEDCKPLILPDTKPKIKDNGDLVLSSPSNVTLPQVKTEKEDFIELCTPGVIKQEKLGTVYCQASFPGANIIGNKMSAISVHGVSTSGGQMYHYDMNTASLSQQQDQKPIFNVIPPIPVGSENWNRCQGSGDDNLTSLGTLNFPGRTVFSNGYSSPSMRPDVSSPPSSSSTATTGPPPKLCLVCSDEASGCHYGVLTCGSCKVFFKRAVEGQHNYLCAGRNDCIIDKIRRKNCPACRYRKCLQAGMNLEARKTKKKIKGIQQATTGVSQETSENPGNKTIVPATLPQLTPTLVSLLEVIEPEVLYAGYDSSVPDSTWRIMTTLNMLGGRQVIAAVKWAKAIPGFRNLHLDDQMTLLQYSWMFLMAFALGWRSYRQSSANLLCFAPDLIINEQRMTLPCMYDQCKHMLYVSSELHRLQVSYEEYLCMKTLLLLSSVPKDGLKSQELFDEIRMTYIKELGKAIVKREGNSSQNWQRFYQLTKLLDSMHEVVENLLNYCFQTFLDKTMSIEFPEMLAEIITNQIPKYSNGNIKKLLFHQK

[9] = molecular target: Glucocorticoid receptor (Homo sapiens) (UniProt P04150); experiment: GR-EFC Redistribution (AID 451; calls by dose curve; further: potency means the concentration at half of the fitted maximal effect); details: CHO-K1 GR-EFC translocation, beta-gal luminescence, 2 h
Outline: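 Translocation of GR-ED fusion to nuclear EA restores b-gal, read by luminescence after 1 h room-temperature detection. Engineered CHO-K1 biosensor cells, 1,000/well, exposed 2 h at 37 C to titrations up to 46 uM final.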

[10] = molecular target: Mitogen-activated protein kinase 10 (Mus musculus) (UniProt Q61831); experiment: JNK3 AlphaScreen Assay (AID 530); details: JNK3 lysate, c-Jun phosphorylation; series mostly up to 25.6 µM;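 further: kinase came from lysate of stimulated human HepG2 cells; signal reports phosphorylation of biotinylated GST-cJun 1-79 at Ser73 with 10 µM ATP; on the % scale 0 is the no-effect control and ±100 the full control effect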
Outline: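 Compound titrations were preincubated 15 minutes at room temperature with substrate, antibody and pre-activated JNK3-containing HepG2 lysate. Reactions were started with 10 uM ATP and stopped with EDTA-containing bead buffer for AlphaScreen detection.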

[11] = Cell Viability - N2a (AID 540; active means well fitted curve in the direction sought with a large enough effect; an effect the other way counts as inactive or inconclusive; further: nearly all actives have a fitted effect of over 45% in size; further: potency means the concentration at half of the fitted maximal effect;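 on activity change, negative = cytotoxicity: plate controls were DMSO alone for no effect and tamoxifen control for full effect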); details: N2a mouse neuroblastoma cell viability; activity change, negative = cytotoxicity: at 92.2 µM (top of the series)
Outline: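 Mouse neuroblastoma N2a cells, 1500/well, exposed to compounds 40 h at 37 °C in complete medium. Viability measured as cellular ATP by CellTiter-Glo luminescence; AC50 from Hill fits of concentration-response.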

[12] = Cell Viability - NIH 3T3 (AID 541; active means well fitted curve in the direction sought with a large enough effect; an effect the other way counts as inactive or inconclusive; further: nearly all actives have a fitted effect of over 25% in size; further: potency means the concentration at half of the fitted maximal effect;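 on activity change, negative = cytotoxicity: plate controls were DMSO alone for no effect and tamoxifen positive control for full effect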); details: NIH 3T3 cell viability, qHTS; activity change, negative = cytotoxicity: at 92.2 µM (top of the series)
Outline: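 Mouse NIH 3T3 fibroblasts, 1000 cells/well, rested 5 hr at 37 °C, then exposed to compound for 40 hr at 37 °C in complete medium. Viability read as intracellular ATP by CellTiter-Glo luminescence; AC50 from Hill-equation fits of concentration-response data.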

[13] = Cell Viability - HUV-EC-C (AID 542; active means well fitted curve in the direction sought with a large enough effect; an effect the other way counts as inactive or inconclusive; further: nearly all actives have a fitted effect of over 35% in size; further: potency means the concentration at half of the fitted maximal effect); details: HUV-EC-C endothelial cell viability, qHTS; series mostly up to 92.2 µM
Outline: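 HUV-EC-C human vascular endothelial cells, 1000/well, exposed to compound for 40 hr at 37 °C in complete medium. Intracellular ATP was read by CellTiter-Glo luminescence. AC50 came from Hill-equation fits of concentration-response data.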

[14] = Cell Viability - SH-SY5Y (AID 544; active means well fitted curve in the direction sought with a large enough effect; an effect the other way counts as inactive or inconclusive; further: nearly all actives have a fitted effect of over 55% in size; further: potency means the concentration at half of the fitted maximal effect;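 on viability change, negative = cytotoxic: 0% = DMSO alone and -100% = 100 µM tamoxifen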); details: SH-SY5Y neuroblastoma cell viability; viability change, negative = cytotoxic: at 92.2 µM (top of the series)
Outline: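 SH-SY5Y human neuroblastoma cells (1500/well) incubated 5 h, then compound-treated 40 h at 37 °C in complete medium. Viability read as intracellular ATP by CellTiter-Glo luminescence after 20 min; AC50 from Hill-equation fits of qHTS concentration-response.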

[15] = Cell Viability - Renal Proximal Tubule (AID 545; active means well fitted curve in the direction sought with a large enough effect; an effect the other way counts as inactive or inconclusive;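 further: 0% = DMSO only and -100% = 100 µM tamoxifen; nearly all actives have a fitted effect of over 40% in size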); details: renal proximal tubule cells viability, primary cells of rat origin; activity change, negative = cytotoxicity: at 91.7 µM (top of the series)
Outline: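 Rat renal proximal tubule primary cells, 1000/well, exposed to compounds for 40 hr at 37 °C in complete medium; cellular ATP read by CellTiter-Glo luminescence. AC50 from concentration-response fitted with standard Hill equation.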

[16] = Cell Viability - BJ (AID 421; calls by dose curve;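 further: potency means the concentration at half of the fitted maximal effect; cells exposed to compound for 40 hours at 37 °C before readout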); details: BJ fibroblast viability, qHTS
Outline: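 Quantitative HTS: ATP depletion in BJ cells after 40 hr compound exposure in complete culture medium, detected with CellTiter-Glo; AC50 from standard Hill fits.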

[17] = Cell Viability - HepG2 (AID 433; calls by dose curve;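 further: potency means the concentration at half of the fitted maximal effect; potency for ATP loss meaning cytotoxicity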); details: qHTS
Outline: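 HepG2 cells, 1500 per well, treated 40 hr at 37 °C in complete medium; viability from intracellular ATP by CellTiter-Glo luminescence. Normalized to DMSO and 100 uM tamoxifen; AC50 from Hill fit of qHTS concentration-response.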

[18] = Cell Viability - H-4-II-E (AID 543; active means well fitted curve in the direction sought with a large enough effect; an effect the other way counts as inactive or inconclusive; further: potency means the concentration at half of the fitted maximal effect; nearly all actives have a fitted effect of over 35% in size); details: H-4-II-E rat hepatoma viability; series mostly up to 92.2 µM
Outline: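 Rat hepatoma H-4-II-E cells, 1500 per well, treated 40 h at 37 °C in complete medium. Cellular ATP read by CellTiter-Glo luminescence; AC50 from Hill fits of concentration-response.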

C=C(CC)C(=O)c1ccc(OCC(=O)O)c(Cl)c1Cl
active: Potency [3] 9.25 µM | Potency [5] 45.3 µM | activity change, negative = inhibition ([6]; at 17.2 µM (top of the series)) -133% | activity change, negative = cytotoxicity [11] -112% | activity change, negative = cytotoxicity [12] -86.1% | viability change, negative = cytotoxic [14] -99.4% | activity change, negative = cytotoxicity [15] -86.3%
inactive: activity change, negative = inhibition ([1]; at 17.2 µM (top of the series)) -11.1% and -7.79% | Potency [2] | Potency [4] > 92 µM | activity, negative = inhibition ([7]; at 17.2 µM (top of the series)) -17.9% | Potency [8] > 20.6 µM | Potency [9] > 20.6 µM | outcome [10] | Potency [13]

CCOC(=O)n1ccn(C)c1=S
active: Potency [2] 12.6 µM
inactive: activity change, negative = inhibition ([1]; at 17.2 µM (top of the series)) 13.2% | activity change, negative = inhibition ([6]; at 17.2 µM (top of the series)) -13.3% | activity, negative = inhibition ([7]; at 17.2 µM (top of the series)) 4.14% | Potency [8] > 20.6 µM | Potency [9] > 20.6 µM | outcome [10]

Oc1cc(O)c2c(c1)O[C@H](c1ccc(O)c(O)c1)[C@H](O)C2
inactive: activity change, negative = inhibition ([1]; at 17.2 µM (top of the series)) 10.1% and 0.263% | activity change, negative = inhibition ([1]; at 38 µM (top of the series)) -5.09% | Potency [2] | activity change, negative = inhibition ([6]; at 17.2 µM (top of the series)) -6.82% and 0.191% | activity change, negative = inhibition ([6]; at 38 µM (top of the series)) -2.11% | Potency [8] > 46 µM and > 20.6 µM | Potency [9] > 46 µM and > 20.6 µM | outcome [10]

COc1c(C)c2c(c(O)c1C/C=C(\C)CCC(=O)O)C(=O)OC2
inactive: activity change, negative = inhibition ([1]; at 17.2 µM (top of the series)) 6.58% | activity change, negative = inhibition ([6]; at 17.2 µM (top of the series)) -1.42% | activity, negative = inhibition ([7]; at 17.2 µM (top of the series)) 8.02% | outcome [10]
active: Potency [2] 31.6 µM

C[C@H](O)C(=O)Nc1c(I)c(C(=O)NC(CO)CO)c(I)c(C(=O)NC(CO)CO)c1I
inactive: activity change, negative = inhibition ([1]; at 17.2 µM (top of the series)) 11.2% | Potency [2] | activity change, negative = inhibition ([6]; at 17.2 µM (top of the series)) 3.52% | Potency [8] > 20.6 µM | Potency [9] > 20.6 µM | outcome [10]

Oc1ccc(O)cc1
inactive: activity change, negative = inhibition ([1]; at 38 µM (top of the series)) -22.8% | Potency [2] | Potency [16] > 92 µM | Potency [17] > 92 µM | Potency [4] > 92 µM | activity change, negative = inhibition ([6]; at 38 µM (top of the series)) -5.74% | activity, negative = inhibition ([7]; at 38 µM (top of the series)) 3.99% | Potency [8] > 46 µM | Potency [9] > 46 µM | outcome [10]
active: Potency [3] 4.41 µM | Potency [11] 20 µM | Potency [12] 20 µM | Potency [13] 39.8 µM | Potency [18] 79.4 µM | Potency [14] 3.16 µM
